Compound activity as filed in PubChem.
The list is a sample of the results.
aSyn 5UTR act = Activators working through SNCA 5'UTR binding (MLPCN); activity score, % (tested at 7.5 µM), hits read low; alpha-synuclein 5'UTR reporter, activators screen; AID 1814; actives 7.1% (n = 300,000); in the data active means activity score below about -60%
Of the large screens only hits and unclear results are named; the others gave an inactive call.

O=C1c2ccccc2C(=O)C1c1ccc(O)cc1	aSyn 5UTR act -87
COc1cc(C(=O)/C=C/c2cccnc2)ccc1O	aSyn 5UTR act -106.7
FCCCOc1ccc(-c2nccc(-c3ccccn3)n2)cc1	aSyn 5UTR act -63
Cc1ccc(-c2nc(N/N=C/c3cccc([N+](=O)[O-])c3)c3ccccc3n2)cc1	aSyn 5UTR act -153
Clc1ccc2nnnc(-c3ccccc3)c2c1	aSyn 5UTR act -375
CCOc1ccc(-n2c(C)cc(C(=O)CCl)c2C)cc1	none
O=C(Nc1cccc(Cl)c1N1CCCC1)c1cc2ccccc2o1	aSyn 5UTR act -74.1
COC(=O)c1cccc(NC(=O)c2cc3ccccc3o2)c1	aSyn 5UTR act -104.7
COc1ccc(CCNC(=O)c2cccn2C)cc1	aSyn 5UTR act -89.3
CC(=O)N1CCN(S(=O)(=O)c2cccc(C(=O)Nc3ccc(C)cn3)c2)CC1	aSyn 5UTR act -71.4
COCCn1c(C)cc(C(=O)COC(=O)c2ccc(Cl)c(S(N)(=O)=O)c2)c1C	aSyn 5UTR act -103.3
COc1ccccc1Oc1ccc(-c2cnc3ccccc3n2)cc1[N+](=O)[O-]	aSyn 5UTR act -74
CC(=O)c1cccc(NC(=O)c2cc(C(C)C)on2)c1	aSyn 5UTR act -101.3
Cc1ccc(-n2nnc(-c3cc4ccccc4nc3Cl)n2)cc1	aSyn 5UTR act -148.2
O=C(NNc1ncnc2ccccc12)c1cccc(Cl)c1	aSyn 5UTR act -84.0
O=c1c2c3c(sc2nc2n1CCCCC2)CCCCC3	aSyn 5UTR act -152.5
O=C(Nc1cccc2nsnc12)c1ccc2c(c1)OCCO2	aSyn 5UTR act -212.8
O=C(Nc1ccc2ccccc2c1)c1onc2c1CCCC2	aSyn 5UTR act -71
COc1cc(/C=N/Nc2ccccn2)ccc1OCC(C)C	aSyn 5UTR act -127
Nc1cc(N)nc(SCCOc2ccccc2)n1	aSyn 5UTR act -69
CSc1cccc(NC(=O)c2ccccn2)c1	aSyn 5UTR act -103
O=c1c2ccccc2nnn1COc1cccc2ccccc12	aSyn 5UTR act -147
O=C(O)c1cc(O)c2c(c1)C(=O)c1cc(O)cc(O)c1C2=O	aSyn 5UTR act -81
COc1ccccc1C(=O)Nc1nnc(SCC(=O)NCC2CCCO2)s1 (stereo not drawn)	aSyn 5UTR act -102
O=C(/C=C/c1cccs1)N1CCCCC1	aSyn 5UTR act -91.8
O=C(CSc1nnc(-c2ccco2)o1)N1CCCCC1	aSyn 5UTR act -95.0
CC1=NN(c2ccccc2)C(=O)/C1=C/c1cc2cc(C)ccc2nc1N1CCCCC1	aSyn 5UTR act -107
O=[N+]([O-])c1ccc(N=Cc2sc3ccccc3c2O)cc1	aSyn 5UTR act -68
COc1cccc(-c2nc(-c3ccc(NC(=O)c4cccnc4)cc3)no2)c1	aSyn 5UTR act -106
Nc1nc(SCc2ccccc2)ns1	aSyn 5UTR act -88.8
CCc1ccc(C(=O)CSc2ncn[nH]2)cc1	aSyn 5UTR act -115
CCOc1ccccc1NC(=O)c1cccc(NC(=O)c2ccco2)c1	aSyn 5UTR act -185
COc1ccc(/C=C/c2nc3ccccc3c(=O)o2)cc1	none
CCOC(=O)c1sc(NC(=O)C2CCC2)cc1C	aSyn 5UTR act -110.0
Cc1cc(N2CCOCC2)ccc1/C=C1\SC(=O)N(C(C)C)C1=O	aSyn 5UTR act -115
CSc1ccccc1NC(=O)Nc1ccc(Cl)cc1	aSyn 5UTR act -189.8
Cc1cc(C)nc(Nc2n[nH]c(-c3ccccc3Br)n2)n1	aSyn 5UTR act -115.4
COc1cc(/C=C2/C(=N)N3OC(C)=CC3=NC2=O)ccc1OCCOc1ccc(C)cc1	aSyn 5UTR act -75.3
O=C(COC(=O)/C=C/c1ccccc1[N+](=O)[O-])Nc1ccc(OCc2ccccc2)cc1	aSyn 5UTR act -121.9
COc1ccc2c(c1)C(C)=CC(C)(C)N2S(=O)(=O)c1ccc(C)cc1	aSyn 5UTR act -63
Cc1cccc(-c2nnc(SCC(=O)N3CCOCC3)o2)c1	aSyn 5UTR act -70.2
Cc1ccc(OC/C(=N\O)C(C)(C)C)c([N+](=O)[O-])c1	aSyn 5UTR act -77
COc1cccc(NC(=O)n2nc(N)cc2-c2ccc(Cl)cc2)c1	aSyn 5UTR act -69
CC(C)n1cnc2cc(NCc3ccccn3)ccc21	aSyn 5UTR act -97.5
O=C(Nc1nc2ccccc2[nH]1)c1ccccc1O	aSyn 5UTR act -73.8
COc1ccccc1/C=C/C=N/NC(=O)c1cccs1	aSyn 5UTR act -180.5
Cc1ncc(CO)c(/C=N/Nc2ccc(C(F)(F)F)cn2)c1O	none
CCCCNC(=O)N(C)c1nc2ccccc2s1	aSyn 5UTR act -133
COc1cccc(CN=C2Nc3ccccc3CS2)c1	aSyn 5UTR act -142
O=[N+]([O-])c1nn(-c2ccc3c(c2)OCCO3)n(O)c1=NCCC1=CCCCC1	aSyn 5UTR act -139.4
Cc1ccc(-c2nnc(SCc3ccccc3F)o2)cc1	aSyn 5UTR act -80.6
Cc1ccc2oc(-c3ccc(C)c(NC(=S)NC(=O)c4cccs4)c3)nc2c1	aSyn 5UTR act -193
CC(C)(C)n1cnc2cc(NC(=O)c3ccco3)ccc21	aSyn 5UTR act -88
NC(=O)C(C(=O)/C=C/c1ccc(Cl)cc1)=C1SCCS1	aSyn 5UTR act -113.7
Clc1nc2sccn2c1/C=N/n1cnc2ccccc21	aSyn 5UTR act -147.6
CN1CCN(CC(=O)N(C)c2nc(-c3ccccc3)cs2)CC1	aSyn 5UTR act -150
O=C(NCCc1cccs1)c1ccc(Cl)c(Cl)c1	aSyn 5UTR act -209
CCC(=O)Nc1cccc(-n2nnnc2SCC(=O)c2ccc(C)c(C)c2)c1	aSyn 5UTR act -84.1
C/C(=N\NC(=S)Nc1cccc(C)c1)c1ccccc1	aSyn 5UTR act -100
COc1cc(/C=N/n2cnnc2)ccc1OCCSc1ccc(C)cc1	aSyn 5UTR act -78
Cc1ccc(C(=O)OCC(=O)c2c[nH]c3ccccc23)cc1	aSyn 5UTR act -147.3
Cc1nc2ccccn2c1C(=O)N/N=C/c1ccc2c(c1)OCO2	aSyn 5UTR act -96.1
COc1ccccc1CN=C1Nc2ccccc2CS1	aSyn 5UTR act -149
C/C(=N\Nc1ccc(Cl)cc1)c1ccccn1	aSyn 5UTR act -138
O=C(N/N=C/c1ccc(OCc2ccccc2)cc1)c1ccco1	aSyn 5UTR act -103.0
CCOc1ccc(NC(=O)c2nsc(Cl)c2Cl)cc1	aSyn 5UTR act -117.3
COc1cc2c(cc1NC(=O)Cc1ccc(C)cc1)oc1ccccc12	aSyn 5UTR act -129.8
N#C/C(=C/c1ccc(N2CCOCC2)o1)c1ccc(Br)cc1	aSyn 5UTR act -284
C/C(=N\NC(=O)C1CCCN(S(=O)(=O)c2ccccc2)C1)c1ccccn1 (stereo not drawn)	none
CCc1ccc(/C=C2\SC(=S)N(CCCC(=O)Nc3ccccn3)C2=O)cc1	none
Cc1nc(N)sc1N=Nc1ccccc1C(F)(F)F	aSyn 5UTR act -184
O=C(Nc1cccc(Br)c1)c1ccc(OC2CSC2)cc1	aSyn 5UTR act -198
CCCCOc1ccc(-c2nnc(-c3ccncc3)o2)cc1	aSyn 5UTR act -124
C/C(=N\NC(=O)c1ccccc1F)c1cccc(NC(=O)c2ccccc2)c1	aSyn 5UTR act -94
CCCc1cc(C(=O)NNC(=S)Nc2cccc(C)c2)cs1	aSyn 5UTR act -101
Cc1ccc(-c2nnc(Cc3ccc([N+](=O)[O-])cc3)o2)cc1	aSyn 5UTR act -120
Cc1sc(NC(=O)c2ccccc2)c(C#N)c1-c1ccccc1	aSyn 5UTR act -141
CCC(=O)Nc1cccc(-c2nnc(SCC(=O)c3ccccc3)n2C)c1	aSyn 5UTR act -103.0
O=C(O)c1ccc(N/N=C/c2cccc3cccnc23)cc1	aSyn 5UTR act -89
O=C(NC1=NCCS1)c1ccc(Cl)c(Cl)c1	aSyn 5UTR act -101
CN(C)CCCN(C(=O)c1cccs1)c1nc2cc3c(cc2s1)OCO3	aSyn 5UTR act -158.4
